# Columns and labels:
# Assay in all cases: DAPPL (digital affinity profiling via proximity ligation, sequencing); 10 mM Tris-HCl pH 7.5, 50 mM NaCl, 1 mM DTT, 4% glycerol, room temperature, 30 min; GST-TFs on glutathione beads, 16-mer random dsDNA library, 0.1% formaldehyde crosslink after washing; high values mean tight binding
# [1] = molecular target: T1, FEV (Homo sapiens, UniProt Q99581 1-238); conditions: protein: recombinant; tags: N-terminal GST; dsDNA, one strand shown
# T1 sequence: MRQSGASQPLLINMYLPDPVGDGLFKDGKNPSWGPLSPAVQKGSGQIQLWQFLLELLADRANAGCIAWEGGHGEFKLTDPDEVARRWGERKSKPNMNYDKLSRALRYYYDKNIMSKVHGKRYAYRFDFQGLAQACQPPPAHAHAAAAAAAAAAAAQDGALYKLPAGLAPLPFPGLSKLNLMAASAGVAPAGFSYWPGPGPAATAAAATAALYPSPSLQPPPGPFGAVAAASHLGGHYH
# In short: (§1)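 Binding signal is given per hexamer as its read frequency for a factor divided by its frequency in the tag-only sample. GST-fused human transcription factors were expressed in yeast, captured on glutathione beads, barcoded with DNA and pooled with that sample, then incubated with 200 nmole of a 16-mer random double-stranded DNA library in Tris/NaCl/DTT/glycerol buffer for 30 min at room temperature. The pools were then washed, crosslinked, proximity-ligated, amplified by PCR and sequenced on an Illumina NextSeq500.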
# [2] = molecular target: ETV5 (Homo sapiens, UniProt P41161 1-510); conditions: protein: recombinant; tags: N-terminal GST; dsDNA, one strand shown
# Sequence of ETV5 (P41161 whole entry): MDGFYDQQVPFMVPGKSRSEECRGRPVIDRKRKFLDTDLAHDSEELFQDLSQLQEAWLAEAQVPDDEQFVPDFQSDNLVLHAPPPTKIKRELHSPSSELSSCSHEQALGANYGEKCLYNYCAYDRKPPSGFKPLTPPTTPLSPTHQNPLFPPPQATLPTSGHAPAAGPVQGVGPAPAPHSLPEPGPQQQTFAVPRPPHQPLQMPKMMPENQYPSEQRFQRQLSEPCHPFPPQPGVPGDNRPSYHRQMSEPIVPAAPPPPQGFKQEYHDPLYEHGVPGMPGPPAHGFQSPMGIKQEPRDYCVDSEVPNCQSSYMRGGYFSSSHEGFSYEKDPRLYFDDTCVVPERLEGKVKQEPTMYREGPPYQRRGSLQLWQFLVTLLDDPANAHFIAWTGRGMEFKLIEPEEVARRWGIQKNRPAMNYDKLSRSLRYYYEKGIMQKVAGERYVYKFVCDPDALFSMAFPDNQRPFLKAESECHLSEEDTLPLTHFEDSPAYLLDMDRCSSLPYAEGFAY
# In short: as §1
# [3] = molecular target: HSF1 (Homo sapiens, UniProt Q00613 1-529); conditions: protein: recombinant; tags: N-terminal GST; chain copies: 3; dsDNA, one strand shown
# Sequence of HSF1 (Q00613 whole entry): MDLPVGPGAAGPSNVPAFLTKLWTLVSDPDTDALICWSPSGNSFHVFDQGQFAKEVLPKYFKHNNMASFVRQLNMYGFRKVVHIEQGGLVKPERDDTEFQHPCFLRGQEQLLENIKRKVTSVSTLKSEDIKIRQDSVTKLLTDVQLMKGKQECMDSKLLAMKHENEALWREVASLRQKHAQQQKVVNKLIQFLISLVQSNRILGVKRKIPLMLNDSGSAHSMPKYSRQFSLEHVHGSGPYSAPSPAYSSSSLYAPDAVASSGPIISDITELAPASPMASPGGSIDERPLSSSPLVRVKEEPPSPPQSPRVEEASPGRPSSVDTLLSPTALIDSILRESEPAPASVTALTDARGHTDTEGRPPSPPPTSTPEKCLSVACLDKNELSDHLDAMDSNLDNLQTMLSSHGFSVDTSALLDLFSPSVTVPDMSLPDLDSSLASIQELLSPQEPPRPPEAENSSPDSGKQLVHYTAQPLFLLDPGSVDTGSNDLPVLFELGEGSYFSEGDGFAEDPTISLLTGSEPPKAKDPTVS
# In short: as §1
# [4] = molecular target: T2, SPIC (Homo sapiens, UniProt Q8N5J4 1-248); conditions: protein: recombinant; tags: N-terminal GST; dsDNA, one strand shown
# T2 sequence: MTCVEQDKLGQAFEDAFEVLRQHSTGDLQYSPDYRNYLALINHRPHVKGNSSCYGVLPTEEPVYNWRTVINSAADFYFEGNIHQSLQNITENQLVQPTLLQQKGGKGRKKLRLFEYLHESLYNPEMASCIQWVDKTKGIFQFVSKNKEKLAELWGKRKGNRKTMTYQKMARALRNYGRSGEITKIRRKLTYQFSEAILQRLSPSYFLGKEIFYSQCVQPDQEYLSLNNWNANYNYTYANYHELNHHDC
# In short: as §1
# [5] = molecular target: ELF4 (Homo sapiens, UniProt Q99607 1-663); conditions: protein: recombinant; tags: N-terminal GST; dsDNA, one strand shown
# Sequence of ELF4 (Q99607 whole entry): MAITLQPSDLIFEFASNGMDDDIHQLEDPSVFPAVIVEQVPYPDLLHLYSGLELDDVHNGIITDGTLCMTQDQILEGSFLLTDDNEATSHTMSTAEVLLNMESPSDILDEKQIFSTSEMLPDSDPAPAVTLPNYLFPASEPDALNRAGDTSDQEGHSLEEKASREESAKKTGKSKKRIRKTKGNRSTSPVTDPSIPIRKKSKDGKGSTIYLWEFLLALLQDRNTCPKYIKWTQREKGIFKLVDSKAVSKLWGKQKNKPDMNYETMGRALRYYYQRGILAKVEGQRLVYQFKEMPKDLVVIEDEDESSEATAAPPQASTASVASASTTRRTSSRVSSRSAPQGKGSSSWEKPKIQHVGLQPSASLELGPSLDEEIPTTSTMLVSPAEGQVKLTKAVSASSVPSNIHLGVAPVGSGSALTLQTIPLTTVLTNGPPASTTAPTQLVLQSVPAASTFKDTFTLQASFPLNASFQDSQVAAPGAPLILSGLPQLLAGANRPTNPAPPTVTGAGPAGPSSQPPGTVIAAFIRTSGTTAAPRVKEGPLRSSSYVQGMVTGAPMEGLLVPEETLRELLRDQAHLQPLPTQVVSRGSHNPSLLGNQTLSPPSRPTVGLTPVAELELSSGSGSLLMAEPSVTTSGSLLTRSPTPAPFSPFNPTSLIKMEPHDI
# In short: as §1
# [6] = molecular target: T3, ELK4 (Homo sapiens, UniProt P28324-2 1-405); conditions: protein: recombinant; tags: N-terminal GST; dsDNA, one strand shown
# T3 sequence: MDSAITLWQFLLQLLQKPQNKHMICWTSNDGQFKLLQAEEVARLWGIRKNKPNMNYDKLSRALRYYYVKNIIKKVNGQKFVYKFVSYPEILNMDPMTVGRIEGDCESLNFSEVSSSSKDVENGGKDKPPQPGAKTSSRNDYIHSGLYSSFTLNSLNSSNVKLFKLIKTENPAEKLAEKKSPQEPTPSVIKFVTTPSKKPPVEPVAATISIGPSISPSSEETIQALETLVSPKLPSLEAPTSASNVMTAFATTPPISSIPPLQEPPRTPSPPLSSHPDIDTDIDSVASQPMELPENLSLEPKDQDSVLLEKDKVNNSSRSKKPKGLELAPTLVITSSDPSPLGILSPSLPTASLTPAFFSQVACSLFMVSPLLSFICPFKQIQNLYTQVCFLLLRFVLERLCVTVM
# In short: as §1
# [7] = molecular target: T4, ETV2 (Homo sapiens, UniProt O00321 1-342); conditions: protein: recombinant; tags: N-terminal GST; dsDNA, one strand shown
# T4 sequence: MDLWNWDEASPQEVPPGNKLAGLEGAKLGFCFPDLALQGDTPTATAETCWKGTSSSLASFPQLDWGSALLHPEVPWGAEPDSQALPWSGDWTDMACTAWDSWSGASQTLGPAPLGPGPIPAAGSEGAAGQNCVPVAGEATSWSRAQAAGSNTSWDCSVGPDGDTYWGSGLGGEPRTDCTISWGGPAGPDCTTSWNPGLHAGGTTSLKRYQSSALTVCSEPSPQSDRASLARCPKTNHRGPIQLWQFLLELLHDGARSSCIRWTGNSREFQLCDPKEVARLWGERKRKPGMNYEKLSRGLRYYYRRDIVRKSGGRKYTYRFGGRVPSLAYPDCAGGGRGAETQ
# In short: as §1
# [8] = molecular target: T5, ELF3 (Homo sapiens, UniProt P78545 1-371); conditions: protein: recombinant; tags: N-terminal GST; dsDNA, one strand shown
# T5 sequence: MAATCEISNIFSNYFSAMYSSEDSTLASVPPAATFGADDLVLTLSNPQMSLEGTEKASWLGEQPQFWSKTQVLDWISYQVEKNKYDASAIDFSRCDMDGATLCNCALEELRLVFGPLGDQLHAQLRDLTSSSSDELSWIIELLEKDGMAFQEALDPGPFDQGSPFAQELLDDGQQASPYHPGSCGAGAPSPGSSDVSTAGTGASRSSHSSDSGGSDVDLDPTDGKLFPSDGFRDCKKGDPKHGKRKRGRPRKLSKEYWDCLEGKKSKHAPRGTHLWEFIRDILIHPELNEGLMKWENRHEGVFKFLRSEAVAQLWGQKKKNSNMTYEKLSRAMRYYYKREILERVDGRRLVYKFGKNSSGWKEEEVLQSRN
# In short: as §1
# [9] = molecular target: CRX (Homo sapiens, UniProt O43186 1-299); conditions: protein: recombinant; tags: N-terminal GST; dsDNA, one strand shown
# Sequence of CRX (O43186 whole entry): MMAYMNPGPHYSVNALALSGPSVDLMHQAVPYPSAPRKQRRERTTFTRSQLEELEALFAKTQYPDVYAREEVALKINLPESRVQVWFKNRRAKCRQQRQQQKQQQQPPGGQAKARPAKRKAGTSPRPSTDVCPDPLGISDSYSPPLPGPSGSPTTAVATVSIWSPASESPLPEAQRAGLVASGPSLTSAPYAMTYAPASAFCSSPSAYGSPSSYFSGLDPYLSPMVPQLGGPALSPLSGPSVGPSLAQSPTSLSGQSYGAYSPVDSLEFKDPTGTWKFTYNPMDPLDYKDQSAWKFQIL
# In short: as §1
# [10] = molecular target: ETV1 (Homo sapiens, UniProt P50549 1-477); conditions: protein: recombinant; tags: N-terminal GST; dsDNA, one strand shown
# Sequence of ETV1 (P50549 whole entry): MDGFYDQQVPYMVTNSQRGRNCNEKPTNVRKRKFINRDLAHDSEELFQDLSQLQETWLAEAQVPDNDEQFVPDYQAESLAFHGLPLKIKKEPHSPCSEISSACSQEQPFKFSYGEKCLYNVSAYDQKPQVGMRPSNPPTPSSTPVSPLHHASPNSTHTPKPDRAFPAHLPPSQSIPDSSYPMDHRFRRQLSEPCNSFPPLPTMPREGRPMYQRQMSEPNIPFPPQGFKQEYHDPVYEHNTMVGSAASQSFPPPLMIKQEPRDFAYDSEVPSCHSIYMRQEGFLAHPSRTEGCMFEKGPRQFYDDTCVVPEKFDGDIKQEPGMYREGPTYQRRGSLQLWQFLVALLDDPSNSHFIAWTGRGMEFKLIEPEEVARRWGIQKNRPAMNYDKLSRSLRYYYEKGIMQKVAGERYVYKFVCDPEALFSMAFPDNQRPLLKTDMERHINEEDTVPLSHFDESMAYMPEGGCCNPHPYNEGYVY
# In short: as §1
# [11] = molecular target: T6, ERF (Homo sapiens, UniProt P50548 1-548); conditions: protein: recombinant; tags: N-terminal GST; dsDNA, one strand shown
# T6 sequence: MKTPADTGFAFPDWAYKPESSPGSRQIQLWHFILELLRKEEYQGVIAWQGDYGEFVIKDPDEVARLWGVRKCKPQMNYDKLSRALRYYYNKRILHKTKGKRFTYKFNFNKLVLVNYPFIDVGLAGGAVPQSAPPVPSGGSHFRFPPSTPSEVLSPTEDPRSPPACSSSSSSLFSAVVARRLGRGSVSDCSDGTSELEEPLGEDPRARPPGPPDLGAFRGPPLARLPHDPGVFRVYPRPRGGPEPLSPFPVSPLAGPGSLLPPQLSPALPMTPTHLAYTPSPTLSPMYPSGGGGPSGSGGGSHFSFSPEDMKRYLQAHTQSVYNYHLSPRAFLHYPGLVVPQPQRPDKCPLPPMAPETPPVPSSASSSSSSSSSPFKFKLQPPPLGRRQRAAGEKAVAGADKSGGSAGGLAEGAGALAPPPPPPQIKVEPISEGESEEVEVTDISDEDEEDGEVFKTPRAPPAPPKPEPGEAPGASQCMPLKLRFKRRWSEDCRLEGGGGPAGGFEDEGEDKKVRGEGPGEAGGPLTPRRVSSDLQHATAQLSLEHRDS
# In short: as §1
# [12] = molecular target: T7, ETV3L (Homo sapiens, UniProt Q6ZN32 1-361); conditions: protein: recombinant; tags: N-terminal GST; dsDNA, one strand shown
# T7 sequence: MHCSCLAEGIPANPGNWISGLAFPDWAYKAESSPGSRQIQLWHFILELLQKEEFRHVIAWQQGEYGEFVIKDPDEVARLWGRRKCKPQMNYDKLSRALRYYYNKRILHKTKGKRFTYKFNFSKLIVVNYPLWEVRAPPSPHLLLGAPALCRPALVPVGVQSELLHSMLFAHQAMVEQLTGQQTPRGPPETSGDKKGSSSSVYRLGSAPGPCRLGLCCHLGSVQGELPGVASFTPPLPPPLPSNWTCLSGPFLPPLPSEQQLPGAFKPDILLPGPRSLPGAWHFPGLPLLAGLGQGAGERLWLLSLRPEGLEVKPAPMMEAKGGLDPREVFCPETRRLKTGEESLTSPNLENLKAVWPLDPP
# In short: as §1
# [13] = molecular target: T8, ETS2 (Homo sapiens, UniProt P15036 1-469); conditions: protein: recombinant; tags: N-terminal GST; dsDNA, one strand shown
# T8 sequence: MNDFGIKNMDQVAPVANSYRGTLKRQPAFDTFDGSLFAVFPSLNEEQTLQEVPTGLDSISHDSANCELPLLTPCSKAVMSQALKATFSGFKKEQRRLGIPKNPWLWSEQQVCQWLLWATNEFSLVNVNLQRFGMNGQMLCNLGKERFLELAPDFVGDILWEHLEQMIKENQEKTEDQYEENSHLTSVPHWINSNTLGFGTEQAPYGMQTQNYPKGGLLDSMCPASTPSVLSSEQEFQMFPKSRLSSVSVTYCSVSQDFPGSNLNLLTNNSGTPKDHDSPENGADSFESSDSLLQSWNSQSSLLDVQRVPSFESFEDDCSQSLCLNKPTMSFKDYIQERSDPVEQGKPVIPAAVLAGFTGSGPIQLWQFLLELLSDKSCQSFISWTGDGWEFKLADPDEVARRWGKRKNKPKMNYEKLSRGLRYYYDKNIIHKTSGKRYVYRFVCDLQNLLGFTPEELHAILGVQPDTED
# In short: as §1
# [14] = molecular target: T9, SPDEF (Homo sapiens, UniProt O95238 1-335); conditions: protein: recombinant; tags: N-terminal GST; dsDNA, one strand shown
# T9 sequence: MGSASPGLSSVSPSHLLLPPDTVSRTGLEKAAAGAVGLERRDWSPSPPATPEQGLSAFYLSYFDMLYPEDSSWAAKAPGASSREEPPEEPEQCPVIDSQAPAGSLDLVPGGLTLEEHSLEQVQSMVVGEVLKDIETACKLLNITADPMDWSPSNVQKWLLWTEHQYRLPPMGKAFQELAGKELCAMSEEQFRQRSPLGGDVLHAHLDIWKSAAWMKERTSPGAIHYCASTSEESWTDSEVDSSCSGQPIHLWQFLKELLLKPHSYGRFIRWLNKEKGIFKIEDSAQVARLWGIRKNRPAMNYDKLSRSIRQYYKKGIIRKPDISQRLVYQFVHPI
# In short: as §1
# [15] = molecular target: T10, ETV7 (Homo sapiens, UniProt Q9Y603 1-341); conditions: protein: recombinant; tags: N-terminal GST; dsDNA, one strand shown
# T10 sequence: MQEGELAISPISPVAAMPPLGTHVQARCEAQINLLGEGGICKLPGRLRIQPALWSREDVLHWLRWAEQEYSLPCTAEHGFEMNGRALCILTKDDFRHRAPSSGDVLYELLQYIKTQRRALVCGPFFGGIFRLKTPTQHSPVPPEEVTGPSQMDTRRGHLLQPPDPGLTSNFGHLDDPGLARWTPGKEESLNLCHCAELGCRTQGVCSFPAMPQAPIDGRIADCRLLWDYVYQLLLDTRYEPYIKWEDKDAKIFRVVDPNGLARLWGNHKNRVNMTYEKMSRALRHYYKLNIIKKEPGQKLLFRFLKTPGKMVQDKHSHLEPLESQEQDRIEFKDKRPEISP
# In short: as §1
# [16] = molecular target: T11, ELF5 (Homo sapiens, UniProt Q9UKW6-2 1-255); conditions: protein: recombinant; tags: N-terminal GST; dsDNA, one strand shown
# T11 sequence: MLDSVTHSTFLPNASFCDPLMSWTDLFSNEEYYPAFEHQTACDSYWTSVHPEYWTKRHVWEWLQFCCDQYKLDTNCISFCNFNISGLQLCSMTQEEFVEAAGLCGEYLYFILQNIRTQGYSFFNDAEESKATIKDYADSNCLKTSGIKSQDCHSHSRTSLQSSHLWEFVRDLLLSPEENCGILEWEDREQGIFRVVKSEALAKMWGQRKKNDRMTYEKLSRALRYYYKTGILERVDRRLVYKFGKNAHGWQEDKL
# In short: as §1
# [17] = molecular target: T12, ETV3 (Homo sapiens, UniProt P41162-2 1-143); conditions: protein: recombinant; tags: N-terminal GST; dsDNA, one strand shown
# T12 sequence: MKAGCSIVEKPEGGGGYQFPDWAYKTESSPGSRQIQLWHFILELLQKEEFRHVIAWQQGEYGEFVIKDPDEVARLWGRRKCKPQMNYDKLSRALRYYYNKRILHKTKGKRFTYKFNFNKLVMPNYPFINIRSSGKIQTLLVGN
# In short: as §1
# [18] = molecular target: ETV6 (Homo sapiens, UniProt P41212 1-452); conditions: protein: recombinant; tags: N-terminal GST; dsDNA, one strand shown
# Sequence of ETV6 (P41212 whole entry): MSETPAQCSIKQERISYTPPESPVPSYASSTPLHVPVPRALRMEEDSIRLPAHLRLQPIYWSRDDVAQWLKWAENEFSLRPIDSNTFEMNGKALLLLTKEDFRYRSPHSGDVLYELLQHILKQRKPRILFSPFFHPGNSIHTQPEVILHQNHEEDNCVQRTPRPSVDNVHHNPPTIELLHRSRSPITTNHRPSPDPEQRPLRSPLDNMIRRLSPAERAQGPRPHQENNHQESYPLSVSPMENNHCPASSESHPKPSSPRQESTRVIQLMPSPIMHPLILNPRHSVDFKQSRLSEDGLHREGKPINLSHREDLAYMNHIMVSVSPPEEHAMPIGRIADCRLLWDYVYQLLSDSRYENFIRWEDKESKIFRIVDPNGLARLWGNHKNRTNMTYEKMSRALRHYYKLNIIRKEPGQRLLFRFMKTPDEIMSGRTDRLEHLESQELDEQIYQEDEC
# In short: as §1
sequence,measurement,setting,value
ATTGCG,binding signal,[1],"1.17 fold enrichment (6-mer frequency, TF over GST control)"
same,binding signal,[2],"1.24 fold enrichment (6-mer frequency, TF over GST control)"
same,binding signal,[3],"1.07 fold enrichment (6-mer frequency, TF over GST control)"
same,binding signal,[4],"1.29 fold enrichment (6-mer frequency, TF over GST control)"
same,binding signal,[5],"1.25 fold enrichment (6-mer frequency, TF over GST control)"
same,binding signal,[6],"1.14 fold enrichment (6-mer frequency, TF over GST control)"
same,binding signal,[7],"1.59 fold enrichment (6-mer frequency, TF over GST control)"
same,binding signal,[8],"1.29 fold enrichment (6-mer frequency, TF over GST control)"
same,binding signal,[9],"1.12 fold enrichment (6-mer frequency, TF over GST control)"
same,binding signal,[10],"1.29 fold enrichment (6-mer frequency, TF over GST control)"
same,binding signal,[11],"1.35 fold enrichment (6-mer frequency, TF over GST control)"
same,binding signal,[12],"1.29 fold enrichment (6-mer frequency, TF over GST control)"
same,binding signal,[13],"1.27 fold enrichment (6-mer frequency, TF over GST control)"
same,binding signal,[14],"1.09 fold enrichment (6-mer frequency, TF over GST control)"
same,binding signal,[15],"1.17 fold enrichment (6-mer frequency, TF over GST control)"
same,binding signal,[16],"1.21 fold enrichment (6-mer frequency, TF over GST control)"
same,binding signal,[17],"1.16 fold enrichment (6-mer frequency, TF over GST control)"
same,binding signal,[18],"1.27 fold enrichment (6-mer frequency, TF over GST control)"

# — paper PMC7862700, “An all-to-all approach to the identification of sequence-specific readers for epigenetic DNA modifications on cytosine”
